Only some compounds are listed: those with a hit (about 0.89% of all), similar ones and a draw of the others.
AGP1 TOR yeast: yeast TOR pathway AGP1-GFP modulation; S. cerevisiae AGP1-GFP multiplex flow cytometry, 3 h; GFP as percent of DMSO wells; GFP response vs DMSO, % at 10 µM; hit rate 0.02% among 320,000;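 active = GFP response relative to DMSO above a set limit, near screen average plus 3 SD, cut at about 150% in these data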;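 also: median GFP channel fluorescence of the gated AGP1 strain per well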
RPL19A TOR yeast: modulators of TOR pathway RPL19A-GFP in S. cerevisiae. S. cerevisiae RPL19A-GFP strain, flow cytometry, 3 h; hits give low values. percent response vs DMSO, % at 10 µM. hit rate 0.3% among 330,000;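 active = percent response vs DMSO below 50%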;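 also: median channel GFP fluorescence of the barcoded RPL19A-GFP strain; ratio of sample median GFP to plate DMSO average so 100% = DMSO; lower means less RPL19A-GFP as with rapamycin TOR inhibition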
LAP4 TOR yeast: alters LAP4-GFP fluorescence in TOR pathway yeast screen; S. cerevisiae LAP4-GFP multiplex, flow cytometry GFP, 3 h; median GFP as percent of DMSO wells; GFP response vs DMSO, % at 10 µM; hit rate 0.34% among 320,000;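 active = GFP response vs DMSO above a set limit, about the screen mean plus 3 SD, cut at about 150% in these data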
MEP2-GFP yeast: modulators of TOR pathway MEP2-GFP in S. cerevisiae. GFP response vs DMSO, % at 10 µM. S. cerevisiae MEP2-GFP strain, flow cytometry GFP, 3 h; 100% = DMSO control level. hit rate 0.51% among 330,000;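 active = GFP response versus DMSO above a set limit, roughly screen mean plus 3 SD, cut at about 180% in these data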;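 also: median GFP fluorescence of the barcode-gated MEP2-GFP cells per well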
CIT2-GFP yeast: alters CIT2-GFP fluorescence in TOR pathway yeast screen | S. cerevisiae CIT2-GFP strain, flow cytometry, 3 h; 100 means same as DMSO wells | GFP response vs DMSO, % at 10 µM | hit rate 0.065% among 320,000 | AID 2029;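 active = GFP response relative to DMSO above a set limit, near the screen mean plus 3 SD, cut at about 150% in these data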;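 also: ratio of well median GFP fluorescence to mean of DMSO wells on the plate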
LAP4 cherry2: yeast LAP4-GFP modulation, second cherry pick; AID 2621; GFP response vs DMSO, % at 10 µM; shares compounds with LAP4 TOR yeast; hit rate 20% among 590; S. cerevisiae LAP4-GFP strain, flow cytometry GFP, 3 h;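 active = GFP signal as percent of the solvent control above about 150%, meaning raised reporter expression, limit read from the data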;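 also: ratio of well median GFP fluorescence to plate DMSO mean so 100% = DMSO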
MEP2-GFP pick2: second confirmation of modulators of TOR reporter MEP2-GFP in yeast | shares compounds with LAP4 TOR yeast | S. cerevisiae MEP2-GFP strain, flow cytometry GFP, 3 h | GFP response vs DMSO, % at 10 µM | hit rate 10% among 590 | AID 2622;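 active = GFP signal above 150% of the solvent control wells, that is a rise of more than half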;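 also: median channel GFP fluorescence of all gated yeast cells per well; ratio of median GFP to plate DMSO average so 100% = DMSO level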
RPL19A GFP CP2: yeast RPL19A-GFP TOR reporter modulation, second cherry pick. shares compounds with LAP4 TOR yeast. S. cerevisiae RPL19A-GFP strain, flow cytometry GFP, 3 h; hits give low values; 100% means same as DMSO wells. GFP response vs DMSO, % at 10 µM. hit rate 3% among 590;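 active = under 65% GFP response relative to DMSO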;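 also: median GFP channel fluorescence per well over the all cells gate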
CIT2 GFP CP2: yeast CIT2-GFP TOR reporter modulation, second cherry pick. shares compounds with LAP4 TOR yeast. S. cerevisiae CIT2-GFP strain, flow cytometry GFP, 3 h; DMSO control wells read 100%. GFP response vs DMSO, % at 10 µM. hit rate 8% among 590. AID 2624;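 active = GFP response vs DMSO above about 150%, limit read from the data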;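 also: median green fluorescence per well over all gated yeast cells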
AGP1 GFP CP2: reconfirmed modulator of AGP1-GFP TOR reporter in yeast; shares compounds with LAP4 TOR yeast; S. cerevisiae AGP1-GFP strain, flow cytometry GFP, 3 h; percent response vs DMSO, % at 10 µM; 590 tested, under 10 active;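 active = over 150 percent of DMSO response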;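 also: median GFP channel fluorescence over all cells without mother daughter split; sample median GFP divided by mean DMSO control so 100% equals DMSO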
Yeast autofluor: yeast s288c autofluorescence artifact, counter-screen; fluorescence change (kMESF span) at 33 µM; S. cerevisiae s288c, 520 nm autofluorescence, flow cytometry, 3 h; hits give high values; zero means same as solvent-only cells; 610 tested, under 10 active; shares compounds with LAP4 TOR yeast;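 active = fluorescence span over the dose series, or activity score, above about 33, limit read from the data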
s288c autofl DR: counter-screen for autofluorescence of TOR hits in yeast s288c; shares compounds with LAP4 TOR yeast; S. cerevisiae s288c parental, compound autofluorescence, flow cytometry, 3 h; fluorescence change (span) at 33 µM; 110 tested, under 10 active;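 active = fluorescence change span, or the activity score built from it, above 25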
TORC1 bypass gr: wildtype yeast growth loss with TORC1 bypass cells unaffected; growth rating (0-3) at 30 µM; 120 tested, under 10 active; shares compounds with LAP4 TOR yeast; AID 504456; S. cerevisiae BY4741 spot growth rating, 48-72 h; hits give low values;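 active = growth rating at most 1 for wild type yeast while the TORC1 bypass strain still grows fully, rated 3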
* hit, by the source's call; nt = not tested or not shown; [ ] = remark or other dose.

SMILES	AGP1 TOR yeast	RPL19A TOR yeast	LAP4 TOR yeast	MEP2-GFP yeast	CIT2-GFP yeast	LAP4 cherry2	MEP2-GFP pick2	RPL19A GFP CP2	CIT2 GFP CP2	AGP1 GFP CP2	others
O=C(NC(=S)N1CCCC1)c1ccccc1F	102	100	101	107	98	nt	nt	nt	nt	nt
CN(C)S(=O)(=O)c1cccc(C(=O)N=C2N=C3C=CC(Cl)=CN3Cc3ccccc32)c1	96	98	95	93	93	nt	nt	nt	nt	nt
COc1cccc(N=Cc2nc(-c3ccccc3)oc2OC(C)=O)c1	nt	99	nt	89	nt	nt	nt	nt	nt	nt	Yeast autofluor=-0.2
CCn1c(C)nc2cc(C(=O)N/N=C/c3ccc(OC)c(O)c3)ccc21	99	105	91	100	101	nt	nt	nt	nt	nt
CC(C)(C)C1C/C(=C/c2ccccn2)C(=O)/C(=C/c2ccccn2)C1 (stereo unspecified)	80	99	162*	97	84	181*	98	104	106	96	Yeast autofluor=0
O=C(Oc1cccc2cccnc12)c1ccc(Br)o1	106	101	103	103	103	102	100	100	102	100	Yeast autofluor=0.21
CC(c1ccccc1)N1C(=O)/C(=C/c2ccncc2)SC1=S (stereo unspecified)	90	84	194*	82	73	261*	124	79	99	97	Yeast autofluor=0.81
Oc1c(CN2CCCCC2)cc(Br)c2cccnc12	107	91	227*	119	112	nt	nt	nt	nt	nt	Yeast autofluor=1.1
CCn1c(O)c(N=NC(=O)CNc2ccc(C)cc2)c2ccccc21	102	103	97	95	97	nt	nt	nt	nt	nt
O=C(Nc1nnc(-c2ccc(F)cc2)o1)c1cccc([N+](=O)[O-])c1	103	98	164*	111	99	nt	nt	nt	nt	nt	Yeast autofluor=0.2
CCC(=O)Nc1ccc(NC(=S)NC(=O)c2cc3ccccc3o2)cc1	93	94	94	100	95	nt	nt	nt	nt	nt
O=C1CCN(S(=O)(=O)c2ccccc2)CCN1CCOCc1ccc(F)cc1	108	81	179*	190*	108	97	95	98	103	99	Yeast autofluor=0
COc1ccc(CCNC2=C(Cl)C(=O)N(CCc3ccccc3)C2=O)cc1OC	97	98	109	112	90	nt	nt	nt	nt	nt	Yeast autofluor=0
CCn1c(C)cc(C(=O)CN2C(=O)c3ccccc3S2(=O)=O)c1C	97	94	92	97	88	nt	nt	nt	nt	nt
CCOC(=O)CSC1=NC(=O)/C(=C\c2ccc(Cl)cc2)S1	83	94	184*	87	73	nt	nt	nt	nt	nt	Yeast autofluor=0.21;s288c autofl DR=0.16;TORC1 bypass gr=3
O=C(COC(=O)/C=C/c1ccccc1)NCc1ccccc1Cl	106	102	116	109	118	nt	nt	nt	nt	nt
COC(=O)c1ccc(/C=N/NC(=O)CC(=O)NC2CCCCC2)cc1	95	95	103	94	91	nt	nt	nt	nt	nt
Cc1c(C(=O)OCC(C)(C)CN(C)C)oc2ccccc12	94	98	85	97	nt	nt	nt	nt	nt	nt
O=C(c1ccccc1)c1ccccc1N1C(=O)C=CC1=O	85	81	327*	87	70	nt	nt	nt	nt	nt	Yeast autofluor=1.1
c1ccc(C2CCC(N3CCN(c4ccccc4)CC3)CC2)cc1 (stereo unspecified)	100	104	91	109	111	nt	nt	nt	nt	nt
CCOC(=O)c1ccc(NC(=O)Nc2ncccc2C)cc1	93	111	99	101	81	nt	nt	nt	nt	nt
CC(C)CCn1c(SCC(=O)Nc2ccccc2C(F)(F)F)nc2nccnc2c1=O	102	99	99	102	100	nt	nt	nt	nt	nt
CC(OC(=O)Cc1n[nH]c(=O)c2ccccc12)C(=O)Nc1ccc(F)cc1Cl (stereo unspecified)	101	97	102	99	99	nt	nt	nt	nt	nt
COc1ccc(C(=O)/C=C2/C(=O)Nc3ccccc32)cc1	71	103	167*	97	74	nt	nt	nt	nt	nt	Yeast autofluor=-0.2
O=C(COc1ccc(Cl)cc1Br)Nc1nnc(C2CC2)s1	85	90	94	84	85	nt	nt	nt	nt	nt
SMILES	AGP1 TOR yeast	RPL19A TOR yeast	LAP4 TOR yeast	MEP2-GFP yeast	CIT2-GFP yeast	LAP4 cherry2	MEP2-GFP pick2	RPL19A GFP CP2	CIT2 GFP CP2	AGP1 GFP CP2	others
Cc1ccc(C)c(NC(=O)CN(C)C(=O)c2ccccc2OCc2ccccc2Cl)c1	92	92	87	96	89	nt	nt	nt	nt	nt
COc1ccccc1C(=O)NNC(=S)NC(=O)c1ccco1	102	88	268*	123	89	335*	180*	110	138	117	Yeast autofluor=3.8
COc1ccc(S(=O)(=O)NCCc2cn3nc(C)c(C)nc3n2)cc1F	23	62	85	120	98	98	100	99	100	98
CC(C)(O)C#Cc1ccc(CN2CCN(C3CCCC3)C(CCO)C2)cc1 (stereo unspecified)	110	86	169*	93	89	99	105	100	103	100
CCCc1cc(N2CCOCC2)n2nc(C)c(-c3ccccc3)c2n1	94	103	99	109	99	nt	nt	nt	nt	nt
Cc1c(CC(=O)NCCCO)c(=O)oc2cc3c(cc12)CCC(C)(C)O3	105	109	101	109	106	nt	nt	nt	nt	nt
Cc1[nH]c(=O)c(C#N)c(C)c1CCC(=O)Nc1cc(S(C)(=O)=O)ccc1Cl	96	99	91	103	108	nt	nt	nt	nt	nt
Oc1c(CN2CCN(c3ccccc3)CC2)cc(Br)c2cccnc12	91	100	224*	116	101	nt	nt	nt	nt	nt	Yeast autofluor=2.5
